Screening results: PubChem BioAssay, National Center for Advancing Translational Sciences (NCATS)
Only some compounds are listed: those with a hit (about 2.9% of all), similar ones and a draw of the others.
D3 antag – qHTS of D3 Dopamine Receptor Antagonist: qHTS. D(3) dopamine receptor (Homo sapiens), P35462. D3R cells, DiscoveRx beta-arrestin luminescence, antagonist mode; hits give low values. max response, negative = inhibition, %. 2.5% of 360,000 active. AID 652054, 2013; in the data active means max response below about -50%; inconclusive means no clear call, values can overlap the other calls
Target sequence (P35462 whole entry, looked up): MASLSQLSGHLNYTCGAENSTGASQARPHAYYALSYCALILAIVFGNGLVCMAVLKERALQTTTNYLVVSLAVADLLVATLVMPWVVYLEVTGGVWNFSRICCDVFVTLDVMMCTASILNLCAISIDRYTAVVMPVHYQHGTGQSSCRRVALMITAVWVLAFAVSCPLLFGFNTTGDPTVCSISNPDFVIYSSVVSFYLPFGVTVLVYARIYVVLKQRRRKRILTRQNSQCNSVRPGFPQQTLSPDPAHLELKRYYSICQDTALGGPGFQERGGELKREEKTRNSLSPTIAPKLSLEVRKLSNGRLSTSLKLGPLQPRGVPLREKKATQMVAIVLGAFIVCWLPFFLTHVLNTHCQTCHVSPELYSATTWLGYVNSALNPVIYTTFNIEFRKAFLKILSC
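Cells expressing the human receptor were seeded at 1500 cells/well, incubated overnight at 37 degrees C in 5% CO2, then exposed to library compounds with dopamine controls for 90 minutes at 37 degrees C before luminescent detection.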
Integrin act MD – qHTS for Activators of Integrin-Mediated Alleviation for Muscular Dystrophy. 0.064% of 350,000 active. Potency, µM (titrated, usually from 38.3 µM), most hits filed as activators. alpha7betagal myoblasts, beta-gal FDG fluorescence, 48 h; active means well fitted activation curve with a large enough effect; inconclusive means small, poorly fitted or top-dose-only effect; inactive means no such curve, though single readings can be large or run the other way; further: nearly all actives have a fitted effect of over 60% in size
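alpha7betagal+/- myoblasts (passage 13, 250/well) treated 48 h at 37C with compounds at 1:260 dilution of DMSO stock. Lysed, then beta-galactosidase activity read as FDG fluorescence (ex 480/em 540) after 30 min, with pre-read for autofluorescence.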
D3 ag – qHTS of D3 Dopamine Receptor Agonist: qHTS; D(3) dopamine receptor (Homo sapiens), P35462; D3R DiscoveRx beta-arrestin cells, luminescence, 90 min; max activation, %; 0.58% of 410,000 active; AID 652048, 2013; in the data active means max activation above about 30%
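Cells at 1500/well, incubated overnight, then treated with pinned compounds (dopamine as control) for 90 min at 37 degrees C. DiscoveRx reagent added for 30 - 60 minutes at room temperature; luminescence read.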
Numbers stand for hits; 0 = inactive; ? = inconclusive; - = no result given; ! = not active in a repeat.

SMILES	D3 antag	Integrin act MD	D3 ag
O=C(Cn1cccn1)N1CCCC(N2CCN(Cc3ccc4c(c3)OCO4)CC2)C1 (stereo unspecified)	0	0	0
O=C(Oc1ccc(/C=N/NC(=O)c2ccccc2F)cc1)c1ccccc1	0	0	0
Cc1nn(-c2ccccc2)c2nc(-c3ccco3)cc(C(=O)O)c12	-52	0	0
CCn1c(CCc2ccccc2)nnc1SCC(N)=O	0	0	0
Cc1nc(-c2cccc(NC(=O)c3cc4cc(Br)ccc4oc3=O)c2)cs1	0	0	0
O=C(CCCn1c(SCc2cc(=O)n3cc(Cl)ccc3n2)nc2ccccc2c1=O)NCC1CCCO1 (stereo unspecified)	0	0	0
C(=C\c1ccccc1)/C=N/Nc1nc(N2CCCCC2)nc(N2CCCCC2)n1	0	0	0
CC(C)(C)c1ccc(C(=O)OCC(=O)NCc2ccco2)cc1	0	0	0
Oc1ccc(Br)cc1/C=N/N1CCCCC1	0	0	0
CCOC(=O)c1c(C)oc2c1c1c(c3ccccc32)OCN(CCCC(=O)O)C1	0	0	0
OCCN1CCN(CCSc2ccccc2)CC1	-61	0	0
CN(C)CCNc1ncnc2oc(-c3ccccc3)c(-c3ccccc3)c12	-61	0	0
O=C([C@H]1O[C@@H](n2ccc(=O)[nH]c2=O)[C@H](O)[C@@H]1O)N1CCN(c2ccc(Cl)cn2)CC1	0	-	0
Cc1cccc(CCN(C(=O)c2snc(C(N)=O)c2N)C(C(=O)NCC2CCCO2)c2ccc(F)cc2)c1 (stereo unspecified)	0	0	0
CC(=NNC(=S)Nc1ccc(C)cc1)c1ccccn1	-50	0	0
COc1ccc(CCNC2CCc3ccccc3C2)cc1 (stereo unspecified)	?	0	0
CCCn1nnnc1SCC(=O)c1ccc2c(c1)OCCO2	0	0	0
CCN1CCN(Cc2ccc(NC(=O)c3cc(NC(=O)c4cc(C)on4)cc(OC)c3)cc2C(F)(F)F)CC1	?	0	0
COc1ccc(NC(=O)NCCCN2CCc3ccccc3C2)cc1	-108	0	0
COc1cccc(NC(=O)c2csc3c2CCCCC3)c1	-	-	44
O=C(NNC1=Nc2ccccc2SC1)c1ccc(Cl)cc1	-73	0	0
Cc1ccc(OCCCC(=O)Nc2ccc3c(c2)OCO3)cc1	-52	0	0
COc1cc2[nH]c(-c3ccc(C)cc3)cc(=O)c2cc1OC	-112	0	0
Cc1ccc(N2CCN(CC(O)COc3ccccc3)CC2)cc1 (stereo unspecified)	-54.3	0	0
Cn1c(=NC(=O)c2ccc(F)cc2)sc2cc(Br)ccc21	-	-	0
SMILES	D3 antag	Integrin act MD	D3 ag
CCCCC(=O)N(C)c1c(C)nc2ccc(C(=O)N(C)CCN(C)C)cn12	0	-	0
c1ccc2c(CN3CCCCC3)csc2c1	?	0	0
CC(CN(C)Cc1ccccc1)OC(=O)c1ccc2c(c1)OCCO2 (stereo unspecified)	-77	0	0
Cc1cc(-n2cccn2)ccc1CN1CCN(CC(C)C)C(CCO)C1 (stereo unspecified)	0	0	0
COc1ccc(-c2cc(C(F)(F)F)nc(SCC(=O)N(C)Cc3cn(C)nc3C)n2)cc1OC	0	0	0
C=CCn1c(SCC(=O)Nc2sccc2C(N)=O)nc2sc(C)c(C)c2c1=O	0	0	40.5
Cc1cc(Cl)c(OCCOCCN2CCCCC2)c(Br)c1	?	0	0
COC(=O)c1c(SCC(=O)Nc2cccc(C(F)(F)F)c2)[nH]c2ccccc2c1=O	-	-	0
Cc1ccccc1NC(=O)Cc1nc(COC(=O)c2cccc([N+](=O)[O-])c2)cs1	0	0	0
O=C(c1ccc(Cl)c(Cl)c1)N1CCN(c2ccccn2)CC1	0	0	0
Cc1cc(C)c2nc(-c3ccncc3)cc(C(=O)N3CCN(Cc4ccccc4Cl)CC3)c2c1	0	0	43
O=C(NC1CC2CCCC(C1)N2C(=O)NC1CCCCC1)c1ccc(F)cc1 (stereo unspecified)	0	0	0
O=C(Nc1ccc(F)cc1)Nc1nnc([C@@H]2C[C@H](O)[C@@H](CO)O2)s1	0	-	62.0
O=C(Nc1ccc2nc(-c3ccccc3)[nH]c2c1)c1cccs1	0	0	0
O=C1c2ccncc2C(=O)N1c1cccc(Cl)c1	0	0	0
COc1ccccc1S(=O)(=O)Nc1cc(C)nn1-c1ccc(C)cc1	0	0	0
C/C(CC(=O)NCc1ccco1)=N\NC(=O)c1ccc(Cl)cc1Cl	0	0	0
Nc1nonc1-n1nnc(C(=O)N/N=C/c2ccc(OCc3ccccc3F)cc2)c1CN1CCCCC1	0	0	0
COc1ccc(C(=O)Nc2nc3c(s2)CCc2cc(OC)ccc2-3)cc1	-	-	0
CC(C)(CNC(=O)c1ccccc1NS(C)(=O)=O)N1CCCCC1	-58	0	0
O=C1C2CCCN2C(=O)N1CCCCN1CCN(CCO)CC1 (stereo unspecified)	0	0	0
CCc1ccccc1NS(=O)(=O)c1ccc(OC)c2ncccc12	0	0	31.5!
CC1CCCN(C(=O)c2ccc(S(=O)(=O)Nc3ccccc3Cl)cc2)C1 (stereo unspecified)	0	0	0
N/C(=N\NS(=O)(=O)c1ccccc1C(F)(F)F)c1ccccn1	0	0	0
O=C(OCc1ccccc1)c1ccc(NCc2cc(O)ccc2O)cc1	-67.7	0	0
SMILES	D3 antag	Integrin act MD	D3 ag
COc1ccc(OC)c(NC(=O)CSC2=Nc3ccccc3C3=NC(CCC(=O)NC4CCCCC4)C(=O)N23)c1 (stereo unspecified)	-	-	0
Cn1c(Cn2c(=O)sc3ccccc32)nnc1SCC(=O)N1CCCc2ccccc21	0	0	0
OCC1(Cc2ccccc2Cl)CCN(C/C=C/c2ccccc2)CC1	-78	0	0
O=C(Nc1c(-c2ccc3c(c2)OCO3)[nH][nH]c1=O)c1ccccc1	-91.9	-	0
CCOC(=O)C1CCCN(Cc2ccccc2Cl)C1 (stereo unspecified)	0	0	0
CC(Cc1ccccc1)NC(=O)c1cc([N+](=O)[O-])ccc1Cl (stereo unspecified)	0	0	0
O=C(C[C@H]1C[C@H](C(=O)N2CCCCC2)[C@@]2(CCc3ccccc3)c3[nH]c4ccc(Cl)cc4c3CCN2C1=O)NCCN1CCOCC1	0	0	0
COc1ccc(CNC(=O)COC(=O)c2cc(-c3cccs3)nc3ccccc23)cc1OC	0	0	0
CN1CCN(c2nc3cc(C(F)(F)F)ccc3n3cccc23)CC1	-52	-	0
CCOC(=O)[C@H](CCc1ccccc1)N[C@@H](C)C(=O)N1CCC[C@H]1C(=O)O	0	-	0
COc1ccc(OCC(O)CN2CCN(Cc3ccc4c(c3)OCO4)CC2)cc1 (stereo unspecified)	0	0	0
Cc1ccccc1C(=O)NCc1nnc(SCC(=O)N2c3ccccc3Sc3ccccc32)n1C	-64	0	0
O=C(N/N=C/c1cc([N+](=O)[O-])ccc1O)Nc1ccccc1	-75	0	0
Cc1ccc(-c2nnc(Nc3ccc(F)cc3)c3ccccc23)cc1S(=O)(=O)NC(C)C	-	-	0
